# Reference: PubChem BioAssay AID618 (Sanford-Burnham Center for Chemical Genomics, 2007)
# Screen size: about 87,000 compounds; about 540 (0.62%) were called active. The sample holds actives, similar compounds and a random draw of the others, so the mix is not that of the screen. The rule behind the calls is not given here. Entries with a potency or affinity are not part of this list.
# Test: MT1-MMP gene expression reporter suppression – cell-based, luciferase reporter, luminescence (AID 618);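 note: actives suppress MT1-MMP promoter-driven transcription so potencies describe inhibitors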
# Settings: MT1-MMP promoter luciferase reporter cells
row,SMILES,outcome
1,Cc1ccc(-n2c(C)cc(/C=c3/sc4nc5ccccc5n4c3=O)c2C)cc1,inactive
2,Cc1ccc2[nH]c(-c3ccccc3)cc(=O)c2c1,active
3,O=C(Nc1ccc(O)cc1)C1CCCO1 (stereo not drawn),inactive
4,c1ccc(-n2ncc3c(N4CCN(c5ccccn5)CC4)nc(N4CCCCC4)nc32)cc1,inactive
5,O=S(=O)(NCc1ccc(Cl)cc1)c1cnc[nH]1,inactive
6,COc1ccc(S(=O)(=O)n2nc(OC(=O)C3CCCCC3)cc2N)cc1,inactive
7,Fc1ccc(-c2cc(C(F)(F)F)nc(N3CCCCC3)n2)cc1,inactive
8,CC(C)(C)c1ccc(C(=O)C=[N+]=[N-])cc1,inactive
9,CC(=O)Nc1ccc(-c2nnn(CC(=O)c3ccccc3)n2)cc1Cl,inactive
10,O=C(CCN1C(=O)C2C3C=CC(C3)C2C1=O)N1CCN(c2ccccc2Cl)CC1 (stereo not drawn),inactive
11,O=C(CNC(=O)C1CCCCC1)NCCCO,inactive
12,O=C1c2ccccc2C(=O)c2c1oc(C(F)(F)F)c2C(=O)c1ccccc1,inactive
13,Cc1cc(C(F)(F)F)n2ncc(-c3ccc(F)cc3)c2n1,inactive
14,Cc1ccc(-c2cc(NC(=O)CCl)n(-c3ccccc3)n2)cc1,inactive
15,CN(C)S(=O)(=O)c1ccc(C(=O)Nc2ccc(CCC(=O)N3CCCC3)cc2)cc1,inactive
16,CCOC(=O)c1nn(-c2cc(C(=O)OC)cc(C(=O)OC)c2)cc1O,inactive
17,CN1/C(=C/C2CC(=O)N(c3cccc4ccccc34)C2=O)C(C)(C)c2ccccc21 (stereo not drawn),inactive
18,CC(=O)N1CCc2cc(S(=O)(=O)CCC(=O)O)ccc21,inactive
19,CCOC(=O)CSC1=C(C#N)C(c2ccc(C)o2)CC(=O)N1 (stereo not drawn),active
20,CCOc1cc(-c2nnc(-c3ccco3)o2)cc(OCC)c1OCC,inactive
21,CCOC(=O)C1=C(C)NC(=O)NC1c1ccccc1Cl (stereo not drawn),inactive
22,c1ccc(-c2noc(-c3ccc4ccccc4c3)n2)nc1,active
23,C=C(C)Cn1c(CCNC(=O)C(C)(C)C)nc2ccccc21,inactive
24,NC(=O)c1c(NC(=O)c2ccco2)sc2c1CCC2,inactive
25,CCC(C(=O)c1ccc(O)cc1)c1ccccc1 (stereo not drawn),inactive

row,SMILES,outcome
1,CCOc1ccc(NC(=O)CCCc2cc(-c3ccc(OCC)cc3)on2)cc1,inactive
2,Cc1cc(N2CCC(C)CC2)n2ncc(-c3ccccc3)c2n1,inactive
3,COCCCNC(=O)c1ccc2c(c1)OCO2,inactive
4,O=C(CSc1ccccc1)Nc1cccnc1,inactive
5,CCCC1=Nc2cc(C(=O)NCCCOCC)ccc2Sc2ccccc21,active
6,Cc1ccc(-c2nc(-c3ccccn3)no2)cc1Cl,active
7,O=C(Nc1nncs1)C1COc2ccccc2O1 (stereo not drawn),inactive
8,CCN=c1scc(C)n1/N=C/c1ccsc1,inactive
9,Cn1c(C(=O)N2CCN(Cc3ccccc3)CC2)cc2c(=O)n(C)c3ccccc3c21,inactive
10,O=C(Nc1cccc(Cl)c1N1CCCC1)c1ccc(Br)o1,inactive
11,O=C(CCCO)c1ccc2c(c1)OCCO2,inactive
12,CCOc1c(S(=O)(=O)N2CCCC2)ccc(Cl)c1Cl,inactive
13,CC(C)NC(=O)c1c2c(nc3ccccc13)CCCC2,inactive
14,CCCNC(=O)c1oc2ccc3c(c2c1C)C(=O)CC(C)(C)O3,inactive
15,COc1cc(C(=O)Nc2cc(C)ccn2)cc(OC)c1OC,inactive
16,Cc1ccc(S(=O)(=O)N2C(=S)SCC2(C)C)cc1,inactive
17,CCN(CCCNC(=O)CN1C(=O)COc2ccccc21)c1ccccc1,inactive
18,COc1ccc(CCn2c(C)cc3c(c2=O)C(c2ccc4c(c2)OCO4)C(C#N)=C(N)O3)cc1OC (stereo not drawn),inactive
19,CCc1nnc(NC(=O)C2COc3ccccc3O2)s1 (stereo not drawn),inactive
20,O=C(COc1ccc(Cl)cc1Cl)Nc1ccc(Cl)cn1,inactive
21,Clc1ccc(-c2nc(-c3ccccn3)no2)cc1Cl,inactive
22,O=C1c2ccccc2C(=O)C1c1ccncc1,inactive
23,Cc1cc(C)n(-c2ccc(C(=O)Nc3nc4ccccc4s3)cc2)n1,inactive
24,Nc1nonc1C(=O)NCCNCc1cc(Br)ccc1OCc1ccc(F)cc1,inactive
25,CCOC(=O)c1c(COC(=O)c2ccco2)nc2ccccc2[n+]1[O-],inactive

row,SMILES,outcome
1,Cc1ccc(-c2cc(C(=O)N/N=C/c3ccco3)[nH]n2)cc1,inactive
2,Cc1sc2nc(SCC(=O)N3CCCC3)[nH]c(=O)c2c1C,inactive
3,O=c1/c(=C/c2ccc(O)cc2)sc2n1CCCN=2,inactive
4,CN(C)c1ccc2c(c1)OC(N)=C(C#N)C2c1cccc(F)c1 (stereo not drawn),active
5,COc1ccc(OC)c(-n2c(-c3ccccc3)n[nH]c2=S)c1,inactive
6,COCCOC(=O)c1[nH]c2c(c1C)C(=O)CC(c1ccc(F)cc1)C2 (stereo not drawn),inactive
7,Nc1nonc1C(=O)NCCNCc1ccccc1OCc1ccccc1F,inactive
8,O=C(Nc1ccc(CN2CCOCC2)cc1)c1cccc(F)c1,inactive
9,CCCn1c(N)c(C(=O)CSc2nc(C)cs2)c(=O)[nH]c1=O,inactive
10,O=C(COc1ccccc1)Nc1nc2ccccc2[nH]1,inactive
11,Cc1ccc(-c2nc3ccccn3c2NC(=O)c2ccco2)cc1,inactive
12,O=C(CCC1CCCC1)Nc1ccc(OCC(=O)N2CCOCC2)cc1,inactive
13,COc1ccc(-c2nnc3ccc(SCC(=O)N4CCCC4)nn23)cc1,inactive
14,CCCCCc1ccc(-c2ccc(=O)[nH]n2)cc1,inactive
15,CCOC(=O)N1CCC(N2C(=O)c3ccc(C(=O)O)cc3C2=O)CC1,inactive
16,Cc1ccc2nc(NC(=O)c3cccs3)sc2c1,active
17,CCN1C(=O)C(CC(=O)N2CCN(C(c3ccccc3)c3ccccc3)CC2)N(CC)C1=O (stereo not drawn),inactive
18,Cc1nc2cc(C(=O)O)ccc2n1C1CCCCC1,inactive
19,Cc1ccc(C)c(C(=O)CN2C(=O)c3ccccc3S2(=O)=O)c1,inactive
20,Cn1c(=O)c2c(nc(CN3CCN(c4ccccc4)CC3)n2CCCc2ccccc2)n(C)c1=O,inactive
21,O=C(c1ccccc1-c1ccccc1)N1CCCC1,inactive
22,CC(=O)c1ccc(Oc2cc(C)nc(NCc3ccccc3)n2)cc1,inactive
23,COc1cccc(-c2nnn(CCC(=O)O)n2)c1,inactive
